According to PubChem BioAssay (NCI):
This is part of a sample that, as a whole, favours compounds with a hit. Of some 83,000 tested, about 20% had one in any assay.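 Single-concentration screen, 48 h exposure, 96-well plates. Endpoint: percent growth. Below 10 = active.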 Unmarked numbers belong to inactive results. Activity calls are given as the source filed them.

Tests used:
Experiment in all cases: NCI-60 one-dose screen, 48 h (100 = growth as untreated, 0 = no growth, -100 = all killed)
Settings in all cases: 10 µM unless noted
[1] = tested on: HCT-15 colon
[2] = tested on: HT29 colon
[3] = tested on: SNB-75 CNS
[4] = tested on: SNB-19 CNS
[5] = tested on: U251 CNS
[6] = tested on: PC-3 prostate
[7] = tested on: SK-MEL-5 melanoma
[8] = tested on: UACC-62 melanoma
[9] = tested on: LOX IMVI melanoma
[10] = tested on: SK-MEL-28 melanoma

| SMILES | growth [1] | growth [2] | growth [3] | growth [4] | growth [5] | growth [6] | growth [7] | growth [8] | growth [9] | growth [10] |
| --- | --- | --- | --- | --- | --- | --- | --- | --- | --- | --- |
| COC[C@@H]1C[C@@]2(C)[C@@H](CC[C@@H]3[C@@H]2CC[C@@]2(C)[C@H]3CC[C@]2(C)O)CC1=O | 94.8% | 83.4% | 90.4% | 113% | 93.7% | 96.8% | 106% | 100% | 95.2% | 96.4% |
| O=C(O)c1c(Cl)n(Cc2ccc(O)cc2)c2ccc(O)cc12 | 118% | 110% | 80.6% | 106% | 106% | 72.4% | 85.8% | 98.9% | 98.8% | 100% |
| O=P1(NCCCl)OCCCN1CCCl (stereo not given) | 98.9% | 103% | 115% | 111% | 117% | 93.7% | 112% | 107% | 99.8% | 116% |
| C/C(Cc1ccc(Cl)cc1)=C(\c1ccc(OCCN2CCOCC2)cc1)c1ccc(OC(=O)Cc2ccccc2)cc1 | 91.1% | 79.5% | 89.6% | 101% | 97.4% | 81.9% | 95.6% | 84.5% | 97% | 99.7% |
| CC(=O)C(c1c(O)c2ccccc2oc1=O)c1cc(=O)oc2c1ccc1ccccc12 (stereo not given) | 101% | 109% | 67.8% | 90.7% | 91.5% | 85.7% | 96.5% | 91.1% | 96.6% | 110% |
| COC(=O)[C@@H](C)C[C@H](Cc1ccccc1)NC(=O)c1nc([C@@H](C[C@H](C(C)C)N(C)C(=O)[C@@H](NC(=O)[C@H]2CC(=O)CCN2C)C(C)C)OC(C)=O)sc1C(C)C | 8.84% (active) | -9.41% (active) | 15.7% | 21.2% | 12.1% | 24.3% | -14.3% (active) | 36.4% | 14.7% | 51.8% |
| CN[C@]1(c2ccccc2Cl)CCCC[C@H]1NCCCN1CCN(C)CC1 | 99% | 96% | 82% | 102% | 103% | 91.5% | 97.7% | 104% | 96.4% | 112% |
| COC(=O)[C@H](Cc1ccccc1)NC(=O)c1csc([C@@H](C[C@H](C(C)C)N(C)C(=O)[C@@H](NC(=O)[C@H]2CCCN2C)C2CC2)OC(C)=O)n1 | 18.7% | 8.98% (active) | 39.2% | 59.5% | 13.3% | 13.2% | 29.4% | 38.2% | 16.8% | 51.4% |
| CN(C)C(=O)Oc1ccccc1-c1ccccc1 | 103% | 101% | 107% | 104% | 101% | 91.9% | 102% | 104% | 97% | 116% |
| COC(=O)[C@H](Cc1c[nH]c2ccccc12)NC(=O)[C@@H](OC)[C@@H]1Cc2cc3cc(OC4CC(OC5CC(O)C(O)C(C)O5)C(O)C(C)O4)c(C)c(O)c3c(O)c2C(=O)[C@H]1OC1CC(OC2CC(OC3CC(C)(O)C(O)C(C)O3)C(O)C(C)O2)C(O)C(C)O1 (stereo not given in full) | 15.9% | 4.98% (active) | -88.5% (active) | 7.09% (active) | 6.13% (active) | -10.4% (active) | -72.1% (active) | -52.7% (active) | -3.17% (active) | -27.9% (active) |
| Nc1ccc(-c2nc3cc(F)ccc3[se]2)cc1F | 52.8% | 61% | 76.6% | 95.3% | 87.2% | 74.3% | 82.1% | 71.9% | 88.2% | 115% |
| COc1ccc(C2=CC(c3ccc(OC)c(OC)c3)c3c(c4ccccc4oc3=O)O2)cc1OC (stereo not given) | 13.6% | 3.84% (active) | -4.06% (active) | 17.9% | 24.2% | -18.3% (active) | 17.1% | 36.8% | 36% | 50.9% |
| COC(=O)[C@@H](C)C[C@H](Cc1ccccc1)NC(=O)c1csc([C@@H](C[C@H](C(C)C)N(C)C(=O)[C@@H](NC(=O)CN(C)C)C2CC2)OC(C)=O)n1 | 14.6% | -24.4% (active) | 37.4% | 41% | 12.7% | 25.9% | -47.6% (active) | 63.8% | 8.77% (active) | 61.3% |
| O=C([O][Hg][c]1ccccc1)c1ccccc1 | -62.7% (active) | -14.8% (active) | -4.27% (active) | 56.8% | -31.9% (active) | 35.4% | 5.37% (active) | -42.3% (active) | -80.3% (active) | -61.1% (active) |
| O=[N+]([O-])CC(O)C(Cl)(Cl)Cl (stereo not given) | 102% | 111% | 81.1% | 106% | 99.1% | 94.9% | 107% | 107% | 99.8% | 102% |
| C[N+](C)(C)Cc1cc(Cl)ccc1O | 91.8% | 97.5% | 99.3% | 118% | 98.7% | 99.8% | 93.1% | 102% | 99% | 102% |
| CCCCCN(CCCCC)CC(O)c1cc(Cl)ccc1OC (stereo not given) | 31.3% | 11.8% | 84.8% | 56.7% | 38.3% | 24.5% | 37.7% | 62.3% | 14.5% | 51.7% |
| CC(C)=CCc1c(O)c(C(=O)CC(C)C)c(O)c2c(-c3ccccc3)cc(=O)oc12 | 30.3% | 66.5% | 81.3% | 42.1% | 41.3% | 19.6% | -41.3% (active) | 12.2% | 68.2% | 39.2% |
| C=CCc1cc2c(cc1OCC)OCO2 | 96.5% | 87.7% | 106% | 99.7% | 107% | 80.8% | 103% | 108% | 94.2% | 102% |
| COC(=O)[C@@H](C)C[C@H](Cc1ccccc1)NC(=O)c1nc([C@@H](C[C@H](C(C)C)N(C)C(=O)[C@@H](NC(=O)[C@H]2CCCN2C)C(C)C)OC(C)=O)sc1C | 13.4% | 2.1% (active) | 51.2% | 42% | 5.39% (active) | 17.2% | -20.7% (active) | 46.6% | 25.6% | 65.6% |
| O=C1C2CC=CCC2C(=O)N1SC(Cl)(Cl)Cl (stereo not given) | 67.3% | 89.2% | 104% | 91.5% | 98.8% | 81.9% | 94.1% | 93.6% | 78.6% | 132% |
| COc1ccc(/C=C\c2cc(OC)c(OC)c(OC)c2)cc1NC(=O)/C=C/c1ccc(OC)c(OC)c1 | 29.7% | 15.7% | 16% | 36.6% | 35.4% | 31.7% | 5.07% (active) | 36.6% | 30.8% | 51.8% |
| Oc1c(CCl)cc(Cl)cc1CCl | 109% | 104% | 95.8% | 107% | 110% | 93.9% | 104% | 116% | 93.8% | 126% |
| COc1ccc2nc(NC(=O)COc3cc(/C=C\c4cc(OC)c(OC)c(OC)c4)ccc3OC)sc2c1 | 15.5% | 10.3% | -5.27% (active) | 31.5% | 20.4% | 30.4% | 10.8% | 33.8% | 8.81% (active) | 43.5% |
| ClCCN(CCCl)c1ccc(/C=N/Nc2ncnc3nc[nH]c23)cc1 | 95% | 77.5% | 72.7% | 82% | 67.6% | 232% | 75% | 74% | 65.8% | 117% |
